Compound activity deposited in PubChem by National Center for Advancing Translational Sciences (NCATS).
NS1 inh – inhibitors of influenza NS1 protein function. 270,000 compounds, 0.4% hits. Potency, µM (series often up to 46.1 µM), without a hit: at the top dose activity, positive = more growth. AID 2326; calls by dose curve; further: actives are rising curves; nearly all actives have a fitted effect of over 50% in size
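Compounds were scored for reversing the slow growth caused by influenza A NS1 in S. cerevisiae, measured by optical density at 600 nm. Assay medium contained 2% galactose at pH 6.0; NS1-free yeast of the same strain were the positive control.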
AMA1-RON2 inh – disrupts binding of P. falciparum AMA1 to RON2 | AlphaScreen AMA1-biotinylated RON2 peptide binding | Potency, µM (highest dose often 58.2 µM), inactives show top-dose activity change, negative = inhibition, usual class: inhibitors | 360,000 compounds, 0.2% hits;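 further: 0% = vehicle wells and -100% = peptide control; nearly all actives have a fitted effect of over 45% in size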
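AMA1 (3D7) with his tag at 25 nM final met compounds first, then biotinylated RON2 peptide at 25 nM; detection used donor plus acceptor beads, 10 µg/mL apiece, read by AlphaScreen after 30 min at room temperature.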
Pf growth 96h – P. falciparum growth inhibition at 96 hour, primary screen for plastid delayed-death inhibitors; 320,000 compounds, 6.9% hits; Potency, µM (doses to about 28.7 µM), without a hit: at the top dose activity change, negative = inhibition, most hits filed as inhibitors; P. falciparum luciferase reporter growth, 96 h; further: on the % scale 0 is the no-effect control and ±100 the full control effect
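Two-generation exposure (96 h) targets delayed-death phenotype. Reporter parasites carrying integrated firefly luciferase, in red cells at 2% hematocrit and 0.05% parasitemia final, kept at 37 C, 5% CO2; luminescence loss indicates inhibition.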
SARS PLpro yeast – inhibitors of SARS-CoV papain-like protease in yeast. S. cerevisiae expressing SARS-CoV PLpro, growth rescue. Potency, µM (series often up to 32.9 µM), for inactives: at the top dose activity, positive = growth rescue, hits mostly activators. 330,000 compounds, 0.19% hits. AID 485353; calls by dose curve; further: 0% is about no effect; nearly all actives have a fitted effect of over 55% in size
HCV inhibitor – inhibitors of hepatitis C virus infection. Huh7.5.1 HCVcc-Cre infection, luciferase reporter, 44 h. Potency, µM (titrated, usually from 41.8 µM), without a hit: at the top dose activity change, negative = inhibition, hits mostly inhibitors. 340,000 compounds, 3.4% hits; further: on the % scale 0 is the no-effect control and ±100 the full control effect
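Whole-lifecycle infectious HCVcc-Cre system; cells 1,000/well, compound then virus (~0.5 moi) added 4 h after plating, 44 h culture. Luciferase read 15 sec following 15 min substrate incubation, room temp.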
Pf growth 48h – P. falciparum growth inhibition at 48 hours (one generation) | 310,000 compounds, 5.9% hits | AID 504832 | Potency, µM (top dose mostly 28.7 µM), for the others: at the highest dose activity change, negative = inhibition, most hits filed as inhibitors | P. falciparum luciferase growth in erythrocytes, 48 h; further: on the % scale 0 is the no-effect control and ±100 the full control effect
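Cell-based growth assay: transgenic P. falciparum expressing firefly luciferase, cultured in red cells within RPMI 1640 containing 0.5% w/v Albumax, 24 mM bicarbonate and gentamycin. A drop in luciferase activity indicates inhibition.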
Active calls of the source: *; ? = inconclusive; . = not tested or not shown; [ ] = remark or other dose. In the library only some 12% were active in any assay of this set; here they are far more common. Unless noted, the call rests on the fitted dose curve; in most records, active means well fitted curve in the direction sought with a large enough effect; inconclusive means small, poorly fitted or top-dose-only effect, or another doubt; inactive means no such curve, though single readings can be large; an effect the other way counts as inactive or inconclusive. Potency means the concentration at half of the fitted maximal effect.

SMILES	NS1 inh	AMA1-RON2 inh	Pf growth 96h	SARS PLpro yeast	HCV inhibitor	Pf growth 48h
O=C(Nc1cccnc1)Nc1ccccc1Cl	-13%	-2%	.	-10%	?	34%
CCCCNC(=O)COC(=O)c1c2c(nc3ccccc13)/C(=C\c1cccs1)CC2	.	52%	.	.	2.8µM*	.
CS(=O)(=O)N(Cc1ccc(C(=O)NCCSc2ccccn2)cc1)c1ccccc1	1%	16%	?	10%	?	-21%
FC(F)(F)c1cccc(CNC2CCN(Cc3ccccc3)CC2)c1	-16%	0%	?	1%	?	2.6µM*
COc1ccc(-c2ccc(CO)o2)cc1N	9%	-2%	79%	-1%	-12%	112%
O=C(Cn1cnnn1)NC1CCCN(Cc2ccccc2F)C1 (stereo not drawn)	3%	1%	5.2µM*	4%	0%	15%
Cc1ccc2c(c1)NC(=O)CC(c1ccccc1)=N2	-14%	-4%	-16%	-21%	3.2µM*	116%
COc1ccc(Br)cc1S(=O)(=O)NCCc1cccs1	.	16%	.	-10%	4%	.
Cc1ccc(NNc2c(C)nc3ccccc3nc2=O)cc1	1%	1%	19%	1%	-9%	16%
COc1cccc(CNc2ccc([N+](=O)[O-])cc2C)c1	-1%	?	17%	-1%	-17%	?
COc1ccc(-c2n[nH]c(C)c2-c2ccc(Cl)cc2)c(O)c1OC	-10%	7%	?	-6%	14µM*	?
COC(=O)C1CCN(C(=O)/C=C/c2ccc(OC)cc2)CC1	3%	-16%	.	8%	15%	166%
Cc1ccc(C(=O)NCC(=O)NCC(=O)OCC(=O)c2cccs2)cc1	4%	-14%	-3%	4%	22%	6%
O=C(CSc1ncccn1)N1CCC(Cc2ccccc2)CC1	.	7%	-23%	2%	?	-17%
Cc1onc(-c2ccccc2Cl)c1-c1nc(-c2ccncc2)no1	-1%	0%	12µM*	-23%	?	.
OCCNCc1ccc(OCc2ccc(Cl)cc2Cl)cc1	-4%	-5%	26%	-2%	?	?
O=[N+]([O-])c1ccccc1OCCCn1cnc2ccccc21	-2%	4%	2.3µM*	-3%	-11%	32%
CCC/C(=N/Nc1ccc(Cl)cc1)c1cnnc(-c2ccccc2)n1	.	14%	.	.	14µM*	.
COc1ccc(S(=O)(=O)Cc2ccc(C(=O)NC(C)C)o2)cc1	-6%	-13%	53%	?	13%	2%
CCN(CC)S(=O)(=O)c1ccc(N2CCOCC2)c(NS(=O)(=O)c2ccc(C)cc2)c1	14%	0%	5.9µM*	8%	0%	?
COc1ccc(CC(=O)Nc2cccc(-c3cn4ccccc4n3)c2)cc1	-52%	-7%	45%	-36%	?	39%
CCN(CC)S(=O)(=O)c1ccc(N2CCOCC2)c(NS(=O)(=O)c2ccc(OC)cc2)c1	-71%	0%	?	1%	-16%	51%
CN(CC(=O)NCc1cccs1)CC(=O)Nc1ccccc1Cl	.	33%	.	.	.	.
CC1CCCN(C2=C(NS(=O)(=O)c3ccc(Br)cc3)C(=O)c3ccccc3C2=O)C1 (stereo not drawn)	-20%	?	2%	-11%	5%	?
CC(C)OC(=O)C(C(=O)OC(C)C)=C1SC=CS1	.	.	-12%	.	.	-3%
SMILES	NS1 inh	AMA1-RON2 inh	Pf growth 96h	SARS PLpro yeast	HCV inhibitor	Pf growth 48h
O=C(OCc1ccc([N+](=O)[O-])cc1)c1cc([N+](=O)[O-])ccc1N1CCOCC1	.	-26%	?	1%	4.5µM*	?
Cc1onc(-c2ccccc2)c1C(=O)OCC(=O)Nc1ccc2c(c1)OCO2	-2%	-8%	?	-4%	?	?
CCOC(=O)Cn1c(-c2cccnc2Cl)nc2cc(C)c(C)cc21	4%	-4%	-14%	9%	12%	36%
Cc1ccc(C)c(CC(=O)N2CCCCC2c2cc(C(=O)Nc3cccc(C#N)c3)no2)c1 (stereo not drawn)	.	4%	.	.	.	.
CCC1=C(OC(=O)N(CC)CC)N2C(=O)OC(=NCC(=O)OC)[C@]2(Cc2ccccc2)[C@H]2C1=CC[C@H]1C(=O)N(c3ccccc3)C(=O)[C@H]12	-6%	4%	9.3µM*	1%	21%[8.37 µM]	6.6µM*
COc1cccc(/C=C/C(=O)NNC(=O)c2cc(C)oc2C)c1	.	50%	11%	0%	-20%	-6%
COc1ccc(C)cc1-n1c(C)cc(C=O)c1C	4%	-1%	0%	0%	?	?
Cc1ccc(NC(=O)N2CCCN(Cc3ccc(F)cc3)C2)cc1C	2%	-6%	?	2%	?	13µM*
CCOC(=O)N1CCN(C(=O)C2CCCN(Cc3nc(-c4ccc(Cl)cc4)oc3C)C2)CC1 (stereo not drawn)	-1%	11%	10µM*	-2%	1.4µM*	.
COc1ccc(C(=O)c2c3ccccc3[n+]([O-])n2Cc2ccc(C(N)=O)cc2)cc1	.	-2%	6.6µM*	-4%	1%	?
O=C(NC1CCCCC1)c1cccs1	4%	-3%	8%	-11%	-4%	.
CCN(CC)CCCN(Cc1cc2ccc(C)c(C)c2[nH]c1=O)C(=O)NC1CCCCC1	6%	31%	9.3µM*	8%	5.6µM*	?
Cc1cc(F)c(F)c(C(=O)N2CCC(C)CC2)c1Cl	0%	-4%	-7%	0%	17%	19%
CCC1CCCCN1C(=O)c1ccc([N+](=O)[O-])o1 (stereo not drawn)	-2%	1%	?	-6%	-21%	?
C/C(=C\COc1ccc2ccc(=O)oc2c1)CC[C@@H](O)C(C)(C)O	.	5%	39%	-1%	-7%	69%
CC(=O)c1c(C)[nH]c(C(=O)CN2CCN(S(=O)(=O)c3ccc(C(C)C)cc3)CC2)c1C	.	-9%	12µM*	-5%	?	12µM*
CC(C)c1nc(NCCN2CCOCC2)c(C#N)c2c1COC(C)(C)C2	-9%	-5%	49%	-12%	?	?
Cc1ccc(-n2c(-c3ccc(Cl)cc3)c[n+]3c2CCC3)cc1	1%	-4%	0.1µM*	0%	?	0.26µM*
CCN(CC)c1ncnc2scc(C3COc4ccccc4O3)c12 (stereo not drawn)	-29%	-22%	-19%	-63%	11µM*	8.3µM*
COc1ccc(C2OCC(C)(C)CO2)cc1OC	.	-2%	.	.	16%	.
